# Source: PubChem BioAssay (NCATS)
# Results filed as inconclusive are left out. A call without a number means that no potency is given here. Calls of active or inactive are those of the source. Calls come from the whole dose curve; as a rule, active = well fitted curve in the direction sought with a large enough effect; inconclusive = small, poorly fitted or top-dose-only effect, or another doubt; inactive = no such curve, though single readings can be large; an effect the other way counts as inactive or inconclusive.
# Key:
# [1] = biological target: Furin (Homo sapiens) (UniProt P09958); experiment: Furin counterscreen qHTS for Zika virus inhibitors (AID 1347149); note: nearly all actives have a fitted effect of over 70% in size; note: potency is the fitted concentration of half-maximal effect
# Sequence of Furin (Homo sapiens) (P09958 whole entry, looked up): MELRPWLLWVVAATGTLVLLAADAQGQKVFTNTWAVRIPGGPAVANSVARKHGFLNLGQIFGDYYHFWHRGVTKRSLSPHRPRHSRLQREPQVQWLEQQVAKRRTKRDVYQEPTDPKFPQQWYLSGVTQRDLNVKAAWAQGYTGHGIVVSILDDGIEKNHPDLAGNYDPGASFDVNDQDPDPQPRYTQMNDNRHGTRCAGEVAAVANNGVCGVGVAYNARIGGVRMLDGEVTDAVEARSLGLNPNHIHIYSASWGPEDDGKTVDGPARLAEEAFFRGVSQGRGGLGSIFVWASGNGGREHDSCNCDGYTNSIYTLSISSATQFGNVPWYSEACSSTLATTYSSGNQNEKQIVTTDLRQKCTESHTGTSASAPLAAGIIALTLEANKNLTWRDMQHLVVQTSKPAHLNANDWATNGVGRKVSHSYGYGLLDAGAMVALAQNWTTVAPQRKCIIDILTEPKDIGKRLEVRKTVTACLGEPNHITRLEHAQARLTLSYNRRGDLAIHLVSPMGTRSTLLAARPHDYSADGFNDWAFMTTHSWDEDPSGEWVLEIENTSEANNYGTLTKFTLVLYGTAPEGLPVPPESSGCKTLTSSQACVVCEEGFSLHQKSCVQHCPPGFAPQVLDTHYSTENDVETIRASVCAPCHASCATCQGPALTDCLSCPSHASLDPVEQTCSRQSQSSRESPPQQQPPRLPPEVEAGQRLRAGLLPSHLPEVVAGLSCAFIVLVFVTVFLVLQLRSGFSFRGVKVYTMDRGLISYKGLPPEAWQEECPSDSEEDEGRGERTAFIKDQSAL
# How it was run: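 Fluorogenic cleavage of BOC-RVRR-AMC (2 microM final, Km ~15 µM) was monitored (ex 340, em 450 nm) at 37C after 15 min RT preincubation of 5 nM furin with compounds in HEPES pH 7.0 buffer with CaCl2 and Triton X-100. Percent inhibition was fitted to a 4-parameter Hill curve.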
# [2] = system: Zika virus NS2B-NS3 protease (unlinked); experiment: Optimization of GU AMC qHTS for Zika virus inhibitors: Unlinked NS2B-NS3 protease assay (AID 1347151); note: nearly all actives have a fitted effect of over 80% in size; note: potency is the fitted concentration of half-maximal effect
# How it was run: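 Noncovalent complex of NS2B hydrophilic domain and NS3 protease domain, 25 nM final, in 10 mM Tris-HCl pH 8.0, 0.01% Tween 20. AMC fluorescence change over 15 min at room temperature was fitted to a 4-parameter Hill equation.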
# [3] = ZIKV-mCherry secondary qHTS for Zika virus inhibitors (AID 1347158); note: top concentration of the series differs between compounds
# How it was run: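 Vero, 5,000 cells/well, o/n 37 °C; cpd pin-transferred in DMSO; ZIKV-mCherry MOI 1, 48-72 h 37 °C; 32% PFA stock fix, Hoechst; imaged 10x DAPI/mCherry; mCherry+ threshold 450 RFU; % infection.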
# [4] = system: Zika virus NS2B-NS3 protease (linked); experiment: 384 well plate NINDS AMC confirmatory qHTS for Zika virus inhibitors (AID 1347163); note: nearly all actives have a fitted effect of over 50% in size; note: potency is the fitted concentration of half-maximal effect
# How it was run: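 Linked NS2B-NS3 protease (final 5 nM, 30 nM or 60 nM) was preincubated with compounds (final up to 1 mM) for ~15 minutes. Ac-VKTGKR-AMC substrate (final 30 microM) then reacted for 25 minutes at room temperature in the dark. Fluorescence (ex 355/em 460 nm) was normalized to no-enzyme and no-inhibitor controls.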
# [5] = system: Zika virus NS2B-NS3 protease (linked construct); experiment: 384 well plate NINDS Rhodamine confirmatory qHTS for Zika virus inhibitors (AID 1347164);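 note: fluorescence from protease cleavage of Ac-LKRR-rhodamine 110 substrate; nearly all actives have a fitted effect of over 65% in size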; note: potency is the fitted concentration of half-maximal effect
# How it was run: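 Linked protease at a final 5 nM, 30 nM or 60 nM was preincubated ~15 min with compounds, then given 10 microM Ac-LKRR-Rhodamine 110. Fluorescence (ex 485/em 538 nm) after 25 min in the dark at room temperature.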
# [6] = Vero cells viability qHTS for Zika virus inhibitors (AID 1347167); note: potency is the fitted concentration of half-maximal effect
# How it was run: (§1)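 Compounds were tested in concentration series on cells grown in DMEM containing 4% FBS. After 24 to 48 hours, cellular ATP was measured by luminescence with CellTiter Glo.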
# [7] = Tertiary RLuc qRT-PCR qHTS assay for Zika virus inhibitors (AID 1347169); note: nearly all actives have a fitted effect of over 55% in size; note: potency is the fitted concentration of half-maximal effect
# How it was run: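 Vero cells (1,000 per well) plated overnight at 37 degrees C, treated with compound in DMSO, then infected with recombinant ZIKV-RLuc (Cambodian) at MOI 1-2 for 48-72 hrs. Live-cell Renilla luciferase substrate added; luminescence read after 1-1.5 hrs.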
# [8] = HepG2 cells viability qHTS for Zika virus inhibitors (AID 1347168)
# How it was run: as §1
# [9] = system: Zika virus NS2B-NS3 protease (linked construct); experiment: Confirmatory screen NINDS AMC qHTS for Zika virus inhibitors (AID 1347152); note: nearly all actives have a fitted effect of over 70% in size; note: potency is the fitted concentration of half-maximal effect
# How it was run: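 Purified NS2B-NS3 protease with NS2B hydrophilic domain linked to NS3 protease domain by flexible linker, 1 nM final in 10 mM Tris-HCl pH 8.0, 0.01% Tween 20. Compounds preincubated 15 min, room temperature; Bz-Nle-KRR-AMC 10 microM (Km 18.3 µM); 15-min fluorescence change, 4-parameter Hill fit.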
# [10] = system: Zika virus NS2B-NS3 protease (unlinked complex); experiment: Confirmatory screen GU AMC qHTS for Zika virus inhibitors (AID 1347153); note: nearly all actives have a fitted effect of over 70% in size;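 for potency: enzyme at 25 nM with substrate at 10 µM below its Km of 18.3 µM; potency is the fitted concentration of half-maximal effect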
# How it was run: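 Compounds were preincubated 15 min at room temperature with 25 nM noncovalent NS2B-NS3 protease at pH 8.0; AMC substrate added at 10 microM and 15-min fluorescence gain (340/450 nm) converted to percent inhibition, fitted 4-parameter.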
# [11] = Primary qHTS for small molecule stabilizers of the endoplasmic reticulum resident proteome: Secreted ER Calcium Modulated Protein (SERCaMP) assay (AID 1508630)
# How it was run: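 GLuc-SERCaMP-expressing SH-SY5Y cells, pretreated 16 h with compound, are challenged with thapsigargin to empty ER calcium stores; after 4 h, coelenterazine is added directly to the medium and luminescence is imaged.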
smiles,measurement,setting,value
Oc1cc2ccccc2c2ccccc12,Potency,[1],inactive
same,Potency,[2],44.1 µM (active)
same,Potency,[3],inactive
same,Potency,[4],inactive
same,Potency,[5],447 µM (active)
same,Potency,[6],19 µM (active)
same,Potency,[7],6.02 µM (active)
CN1CCN(C(=O)CCN2C(=O)/C(=C\c3ccccc3F)SC2=S)CC1,Potency,[1],inactive
same,Potency,[2],49.4 µM (active)
same,Potency,[4],251 µM (active)
same,Potency,[5],inactive
same,Potency,[6],inactive
same,Potency,[8],inactive
same,Potency,[7],inactive
O=C(O)COc1ccc(-c2nccc3c2C(=O)N(Cc2cccc(C(F)(F)F)c2)CC(COc2ccc(OC(F)(F)F)cc2)O3)cc1 (stereo unspecified),Potency,[1],49.4 µM (active)
same,Potency,[9],22.1 µM (active)
same,Potency,[10],22.1 µM (active)
same,Potency,[5],25.1 µM (active)
same,Potency,[7],inactive
O=C(O)Cn1ccc2cc(OCc3cccc(-c4cccc(C(F)(F)F)c4)c3)cnc21,Potency,[1],63.9 µM (active)
same,Potency,[9],56.9 µM (active)
same,Potency,[10],40.3 µM (active)
same,Potency,[3],inactive
same,Potency,[4],141 µM (active)
same,Potency,[5],28.2 µM (active)
same,Potency,[7],30.2 µM (active)
CCOc1ccc(C2C(=O)N(C3CCCCC3)CC(=O)N2Cc2ccc(F)cc2)cc1OC (stereo unspecified),Potency,[1],inactive
same,Potency,[2],inactive
same,Potency,[6],inactive
same,Potency,[8],inactive
same,Potency,[7],8.29 µM (active)
O=C1C2=C(Nc3ccccc3SC2c2ccc(Cl)c(Cl)c2)c2ccccc21 (stereo unspecified),Potency,[1],inactive
CC(=O)NC(CC(C)C)C(=O)NC(CC(C)C)C(=O)NC(C=O)CCCN=C(N)N (stereo unspecified),Potency,[1],inactive
CC(C)(C)c1ccc(NC(=O)O[C@@H]2CO[C@H]3[C@@H]2OC[C@@H]3Nc2nccc(-c3ccc(-c4ccccc4)cc3)n2)cc1,Potency,[1],62.2 µM (active)
same,Potency,[9],inactive
same,Potency,[10],inactive
NC(N)=Nc1ccc(O[C@H]2C[C@@H](Oc3ccc(N=C(N)N)cc3)[C@H](N=C(N)N)C[C@@H]2N=C(N)N)cc1,Potency,[1],1.26 µM (active)
COc1ccccc1N1CCN(CCn2c(=O)c3c(c4ccccc4n3C)n(C)c2=O)CC1,Potency,[1],24.1 µM (active)
same,Potency,[9],27.1 µM (active)
same,Potency,[10],24.1 µM (active)
same,Potency,[6],inactive
same,Potency,[8],inactive
same,Potency,[7],inactive
same,Potency,[11],inactive
O=C(O)c1cccc(-c2cc(C(F)(F)F)ccc2Cl)c1,Potency,[1],inactive
same,Potency,[9],inactive
same,Potency,[10],inactive
same,Potency,[3],inactive
same,Potency,[7],inactive
O=C(O)c1cccc(-c2cccc(C(F)(F)F)c2)c1,Potency,[1],inactive
same,Potency,[9],inactive
same,Potency,[10],inactive
same,Potency,[3],inactive
same,Potency,[5],501 µM (active)
O=[S+]([O-])([O-])c1ccc2c(c1)cc([S+](=O)([O-])[O-])c1nn(-c3ccc(/C=C/c4ccc(-n5nc6c([S+](=O)([O-])[O-])cc7cc([S+](=O)([O-])[O-])ccc7c6n5)cc4[S+](=O)([O-])[O-])c([S+](=O)([O-])[O-])c3)nc12,Potency,[1],inactive
same,Potency,[9],49.4 µM (active)
same,Potency,[10],49.4 µM (active)
same,Potency,[3],inactive
same,Potency,[4],inactive
same,Potency,[5],11.2 µM (active)
same,Potency,[7],6.58 µM (active)
